Bioassay records: PubChem, Johns Hopkins Ion Channel Center
The list is not random: actives were taken first. Their share in the collection is about 3.5%.
KCNK9 block – inhibitors of human KCNK9 two-pore domain potassium channel. Q9NPC2. 1.2% of 310,000 active. HEK293 KCNK9, FluxOR thallium flux fluorescence; active compounds read low. B-score at 10 µM;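 active means ratio B-score over 3 SD below the library mean, with starting fluorescence within 5 SD of its mean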;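 further: negative B-score means less thallium flux so channel inhibition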
Target sequence (Q9NPC2 whole entry, looked up, the tested form may be a part): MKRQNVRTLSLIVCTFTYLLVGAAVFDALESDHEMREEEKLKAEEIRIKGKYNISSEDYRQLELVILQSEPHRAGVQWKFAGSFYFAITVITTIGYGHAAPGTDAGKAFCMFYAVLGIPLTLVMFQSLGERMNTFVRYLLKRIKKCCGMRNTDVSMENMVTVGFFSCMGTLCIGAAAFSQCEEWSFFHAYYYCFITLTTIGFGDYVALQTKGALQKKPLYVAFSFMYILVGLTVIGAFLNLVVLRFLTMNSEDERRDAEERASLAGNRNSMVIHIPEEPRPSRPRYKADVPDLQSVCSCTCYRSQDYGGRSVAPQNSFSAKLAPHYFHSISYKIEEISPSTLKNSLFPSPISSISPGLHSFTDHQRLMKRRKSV
KCNK3 block – human KCNK3 channel inhibition, primary screen; O14649; CHO-KCNK3 thallium flux, FluxOR fluorescence; active compounds read low; B-score at 10 µM; 0.84% of 340,000 active; AID 602410;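 active means B-score under library mean minus 4 SD, starting fluorescence ratio at most library mean plus 5 SD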;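 further: more negative B-score means stronger inhibition of thallium flux through KCNK3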
TMEM16A inh – inhibitors of mouse TMEM16A calcium-activated chloride channel; Q8BHY3; 1.2% of 310,000 active; AID 588511; HEK293 TMEM16A/YFP iodide influx fluorescence, ionomycin; normalized B-score (activity score, 25-100; higher = stronger inhibition) at 10 µM;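 active means ratio plate-corrected score three or more library SD toward inhibition, starting fluorescence score within five deviations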;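 further: score derived from kinetic fluorescence span divided by baseline fluorescence per well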
TMEM16A act – mouse TMEM16A channel activation, primary screen. 0.3% of 340,000 active. Q8BHY3. AID 623877. HEK293 TMEM16A/YFP-H148Q/I152L, iodide quench fluorescence; active compounds read low. B-score at 10 µM;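 active means fluorescence-ratio B-score plate-corrected deviation score at least 3 library SD below zero, with starting fluorescence score within 5 deviations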;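 further: channel opened by trigger with iodide after compound preincubation; score built on the fluorescence ratio of max minus min over baseline; more negative score means more quench and so TMEM16A activation or potentiation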
Kir21 inh – inhibitors of mouse Kir2.1 inward-rectifier potassium channel | P35561 | HEK293-Kir2.1, FluxOR thallium flux fluorescence; active compounds read low | B-score at 10 µM | 0.85% of 310,000 active;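 active means fluorescence ratio B-score at or below minus 3 SD of library scores, with starting-brightness B-score within 2 SD, cut at about -4.2 in these data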;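 further: channel flux triggered by added potassium and thallium sulfate stimulus; B-score of peak minus minimum fluorescence over baseline after thallium stimulus; more negative B-score means stronger Kir2.1 block with less thallium influx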
KCNK9 inh conf – confirmation of human KCNK9 potassium channel inhibitors; 43% of 4,900 active; inhibition, % at 10 µM; shares compounds with KCNK9 block; HEK293 KCNK9 cells, FluxOR thallium flux fluorescence;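 active means thallium signal inhibited by more than 5 SD of the compound-free buffer control wells, on both duplicate plates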;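 further: 0% = assay buffer control wells without compound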
Kir2-1 spec – tests whether KCNK9 modulators also affect mouse Kir2.1; shares compounds with KCNK9 block; 4% of 4,900 active; inhibition, % at 10 µM; Kir2.1 cells, FluxOR thallium flux fluorescence;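 active means thallium signal drop more than 5 SD beyond the mean of the no-compound control wells, seen in both duplicate plates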;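 further: signal is fluorescence rise after thallium addition divided by baseline fluorescence; plate controls were assay buffer only for no effect and full block by chlorpromazine control for full effect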
KCNK9 uninduced – second check of KCNK9 modulator effects in non-induced HEK293 cells. inhibition, % at 10 µM. AID 492997. 40% of 4,900 active. FluxOR thallium flux. shares compounds with KCNK9 block;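 active means thallium signal drop beyond 5 SD of the untreated control mean, on both duplicate plates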;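 further: plate controls were buffer only IC0 wells for no effect and SID17386958 at its maximal inhibitory level for full effect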
* marks the source's active call; other numbers are inactive results; i = inactive; x = no result given.

SMILES | KCNK9 block | KCNK3 block | TMEM16A inh | TMEM16A act | Kir21 inh | KCNK9 inh conf | Kir2-1 spec | KCNK9 uninduced
C#CCn1c(S(=O)(=O)Cc2ccccc2Cl)nc(-c2ccccc2)c1-c1ccccc1 | i | i | i | i | -0.14 | x | x | x
CCN(CC(=O)Nc1c(F)cccc1F)C(=O)c1cnccn1 | i | i | i | i | -0.28 | x | x | x
CC(/C=C1\SC(=S)N(C(C(=O)O)C(C)C)C1=O)=C\c1ccccc1 (configuration not stated) | i | i | i | i | 2.44 | i | i | i
CCOc1ccccc1OCCCOc1ccc(C)cc1Cl | i | i | i | i | -1.65 | i | i | 32.0%*
O=C(/C=C/c1ccco1)NC(=S)Nc1cccc(-c2nc3ccccc3s2)c1 | i | i | i | i | -0.39 | i | i | i
CC1CC(C)CN(S(=O)(=O)c2ccc3c(c2)CC(C)N3C(=O)C2CCC2)C1 (configuration not stated) | i | i | i | i | -0.39 | i | i | i
COC(=O)[C@H](CC(C)C)NS(=O)(=O)N(Cc1ccccc1)[C@@H](CC(C)C)C(=O)OC | x | i | x | i | x | x | x | x
CC(/C=C1\SC(=S)N(NS(=O)(=O)c2ccc(C)cc2)C1=O)=C\c1ccccc1 | i | i | i | i | 1.49 | i | i | i
Cc1ccc(Cl)cc1N1CCN(Cc2nc3c(c(=O)[nH]c(=O)n3C)n2Cc2ccccc2F)CC1 | -8.81* | i | i | i | 0.06 | i | i | i
CCC(C)(C)NC(=O)C(c1ccccn1)N(C(=O)c1csnn1)c1ccc(C)cc1 (configuration not stated) | i | i | i | i | 1.52 | x | x | x
COC(=O)C(c1ccccc1)C(C(=O)OC)c1ccccc1 (configuration not stated) | i | i | i | i | -0.95 | x | x | x
O=C(NC(=S)NCCC1=CCCCC1)c1ccccc1Br | i | i | i | i | -2.4 | i | i | i
CN(C)CCN(C(=O)c1ccc2c(c1)OCCO2)c1nc2ccc(Cl)cc2s1 | i | i | i | i | 1.84 | x | x | x
COc1cc(C2Nc3ccccc3C(=O)N2c2ccccc2)c(Br)cc1OCC(=O)O (configuration not stated) | i | i | i | i | 0.04 | x | x | x
Cc1ccnc(OC(C(=O)O)C(OCc2ccccc2)(c2ccc(F)cc2)c2ccc(F)cc2)n1 (configuration not stated) | i | i | i | i | 2.23 | x | x | x
CC(OC(=O)/C=C/c1ccccc1)C(=O)Nc1cccc(C#N)c1 (configuration not stated) | i | i | i | i | -0.59 | x | x | x
Cc1ccc(Oc2ncc(CN3CCOCC3)s2)cc1 | i | i | i | i | -0.01 | x | x | x
Cc1ccc(S(=O)(=O)N2CCOCC2)cc1C(=O)O | i | i | i | i | -0.06 | x | x | x
CC1=C(/C=C/C(C)=C/C=C/C(C)=C\C(=O)O)C(C)(C)CCC1 | i | i | i | i | -0.32 | i | i | 23.5%*
NNC(=O)c1ccc(COc2ccc3ccccc3c2)o1 | i | i | i | i | 0.5 | x | x | x
O=C(Nc1cccnc1)C1CC(=O)N(c2ccc(F)cc2)C1 (configuration not stated) | i | i | i | i | -0.25 | x | x | x
Cc1cccc(CN2C(=O)/C(=C\c3ccc(C(=O)NCCN4CCOCC4)cc3)Sc3ccccc32)c1 | i | i | i | i | -0.39 | x | x | x
CCCCN1C(=O)N(c2ccccc2Cl)C(C)(O)CC1(C)C (configuration not stated) | i | i | i | i | 1.03 | x | x | x
CN(CC(=O)NC(=O)NCc1ccccc1)Cc1ccc(Cl)c(Cl)c1 | i | i | i | i | -0.02 | i | i | i
CCn1c(=O)n(CC)c2cc(N3CCCC3)c(NC(=O)c3cc(Cl)ccc3OC)cc21 | i | i | i | i | 0.82 | x | x | x
SMILES | KCNK9 block | KCNK3 block | TMEM16A inh | TMEM16A act | Kir21 inh | KCNK9 inh conf | Kir2-1 spec | KCNK9 uninduced
Oc1ccc(Nc2nnc(-c3ccc(O)cc3)c3ccccc23)cc1 | i | i | i | i | 0.03 | x | x | x
COC(=O)c1nn(Cc2ccccc2)c(=O)c2ccccc12 | i | i | i | i | 1.67 | x | x | x
O=C(NC1CCN(Cc2ccccc2)CC1)c1ccc2c(c1)[nH]c(=O)n2Cc1ccc(F)cc1 | i | i | i | i | -1.91 | x | x | x
Cc1oc2c(c1C(=O)c1ccc(Cl)cc1)C(=O)C(=O)c1ccccc1-2 | i | i | x | i | -0.37 | x | x | x
COc1ccc(Cl)cc1NS(=O)(=O)c1c(C)[nH]c(=O)[nH]c1=O | i | i | i | i | 0.94 | x | x | x
O=C(Nc1sc2c(c1C(=O)NCc1ccco1)CCCC2)c1ccc2c(c1)OCO2 | -10.5* | i | i | i | -0.57 | 42.5%* | i | i
CN(C)S(=O)(=O)Oc1ccsc1C(=O)Nc1ccc(Cl)cc1 | -11.1* | -11.1* | i | i | -0.36 | 33.0%* | i | 39.5%*
CCCNC(=O)CNC(=O)c1ccc(C#N)cc1 | x | i | x | i | x | x | x | x
Cc1cc(C)cc(C(=O)N(CCc2ccccc2)C2CC3CCC(C2)N3C)c1 (configuration not stated) | i | i | i | i | -0.95 | i | i | i
Cc1ccc(S(=O)(=O)NC(=O)NCCCCNC(=O)NS(=O)(=O)c2ccc(C)cc2)cc1 | i | i | i | i | -0.27 | x | x | x
Cc1ccc(SCC(=O)O/N=C(\N)c2ccc([N+](=O)[O-])cc2)cc1 | i | i | i | i | -0.87 | i | i | i
CCOc1ccc(C(=O)Nc2ccc(NC(=O)c3ccccc3)cc2)cc1Br | i | i | i | i | 0.11 | x | x | x
N/C(=N\OC(=O)Cc1ccc(-c2ccccc2)cc1)c1ccncc1 | i | i | i | i | -0.96 | 30.0%* | i | i
